“And” between values parts separate entries of the source, which are not always exact repeats. Equal entries are not always repeated. Records with an inconclusive call do not appear. A number with no mark means an inactive call. The source made the active and inactive calls. The call rests on the fitted dose curve.
Test: qHTS assay to identify small molecule agonists of the AP-1 signaling pathway - cell viability counter screen (AID 1159525); further: nearly all actives have a fitted effect of over 55% in size
Settings: ME-180 (cervical carcinoma) AP-1-bla cells viability, ATP luminescence, 5 h; series mostly up to 76.8 µM; viability change, negative = cytotoxic: at the top concentration
Excerpt: National Center for Advancing Translational Sciences [NCATS]
NIH Chemical Genomics Center [NCGC]
U.S. Environmental Protection Agency [EPA]
National Institutes of Environmental Health Sciences [NIEHS]
National Toxicology Program [NTP]
U.S. Food and Drug Administration [FDA]
Activator protein-1 (AP-1), a transcription factor, plays an important role in tumor genesis by regulating genes involved in cell proliferation, differentiation, apoptosis, and angiogenesis. AP-1 activity is induced by a complex network of signaling pathways that involves extracellular signals, such as growth factors. The AP-1 protein complex formed from c-Fos and c-Jun binding to the AP-1 response element results in transcriptional activation of genes containing such elements within their promoter.
Low molecular weight molecules have been discovered and developed to modulate various components of these signaling pathways, for example, MAP kinase inhibitors. However, many points of pathway modulation remain untested due to the lack of chemical probes making this signaling locus of general interest.
Using a beta-lactamase reporter-gene under control of the AP-1 response element, a cell-based assay [CellSensor(TM) AP-1-bla ME-180 developed by Invitrogen Corp.] was used to measure EGF-induced signaling. The Tox21 10K library compounds were measured for their ability to positively modulate the action of EC50 EGF on reporter gene activity. Compounds were screened in a 15-pt titration series in 1536-well format. The cytotoxicity of the Tox21 compound library against this cell line was tested in parallel by measuring the intra cellular ATP content in the same wells.
Tox21 Assay Protocol Summary:
2500 cells/5uL in Opti-MEM medium containing 0.5% dialyzed FBS, 0.1 mM NEAA, 1 mM sodium pyruvate and 10 mM HEPES was dispensed into 1536-well black wall/clear bottom plates using a Multidrop dispenser and cells were cultured at 37 degrees Celsius overnight. Next day 23 nL of compounds dissolved in DMSO, positive controls or DMSO were delivered to each well using a pin tool. The plates were incubated at 37 degrees Celsius for 5 hours. 1 uL of LiveBLAzerTM B/G FRET substrate (Solution A+B+C+D) was added to each well using a Flying Reagent Dispenser. After incubated at room temperature for 2.5 hours the plates were measured on an EnVision plate reader at Excitation 405nm, Emission1=460nm and Emission 2=530nm. The %Activity was determined from the ratio of 460nm/530nm.
After the plates were read for Beta-Lactamase assay on Envision; 3 ul Cell Titer Glo (Promega) was added to measure the cytotoxicity and the plates were then incubated at RT in dark for 30 min. The luminescence was read on ViewLux (Perkin Elmer, Shelton, CT) using 6 sec exposure. ViewLux data was expressed as relative luminescence units.
For primary data analysis, raw plate reads for each titration point were first normalized relative to […] EGF control (100%) and DMSO only wells (basal, 0%).
For primary data analysis for viability assay, raw plate reads for each titration point were first normalized Tetra n-octyl ammonium bromide control (-100%) and DMSO (control, 100%).
Potency means the concentration at half of the fitted maximal effect.

| SMILES | viability change, negative = cytotoxic | Potency |
| --- | --- | --- |
| [Cl-].[Cl-].[Cl-].[Yb+3] | 1.57% |  |
| O=C(N[C@H]1N=C(c2ccccc2F)c2cccc3c2N(CC3)C1=O)c1cc2ccccc2[nH]1 | 5.23% [at 35.3 µM] |  |
| CN(C)c1ccc(N)cc1 | -20% |  |
| CNC(=O)Oc1cc(C)cc(C(C)C)c1 | -2.14% |  |
| CCC1COC(Cn2cncn2)(c2ccc(Cl)cc2Cl)O1 (stereo not given) | 1% |  |
| CN1[C@@H]2CC[C@H]1CC(O)C2 (stereo not given in full) | -0.221% |  |
| CCCCC(CC)COC(=O)OOC(C)(C)C (stereo not given) | -7.49% |  |
| CN(C)C(=S)SSC(=S)N(C)C |  | 5.49 µM (active) and 9.52 µM (active) |
| CCC(OC(C)=O)C(CC(C)NC)(c1ccccc1)c1ccccc1 (stereo not given) | -13.7% |  |
| O=[N+]([O-])[O-].[Tl+] | -5.8% |  |
| O=[N+]([O-])c1ccc(CCl)cc1 | -26% |  |
| Cc1ccccc1OP(=O)(Oc1ccccc1C)Oc1ccccc1C | -0.471% |  |
| COC(=O)N(OC)c1ccccc1COc1ccn(-c2ccc(Cl)cc2)n1 | -10.2% |  |
| S=C=NCCc1ccccc1 | 7.3% |  |
| O=C(O)[C@H](O)[C@@H](O)C(=O)O | 11.4% |  |
| CC(=O)[O-].CC(=O)[O-].CC(=O)[O-].[Sb+3] | -1.02% [at 2.72 µM] |  |
| O=C1C2(Cl)C3(Cl)C4(Cl)C(Cl)(Cl)C5(Cl)C3(Cl)C1(Cl)C5(Cl)C24Cl (stereo not given) |  | 30.4 µM (active) |
| CC#C[C@]1(O)CC[C@H]2[C@@H]3C[C@H](C)C4=CC(=O)CC[C@]4(C)[C@H]3CC[C@@]21C | -0.961% [at 35.3 µM] |  |
| CCC1(CC)C(=O)N=C(O)NC1=O | 3.65% |  |
| Cc1ccc2cc3c(ccc4ccccc43)c3c2c1CC3 | -0.544% [at 35.3 µM] |  |

| SMILES | viability change, negative = cytotoxic | Potency |
| --- | --- | --- |
| CCC(C)Br (stereo not given) | -1.24% |  |
| Nc1cc(Cl)ccc1Cl | 1.76% |  |
| CCCCN(CCCC)C(=S)[S-].CCCCN(CCCC)C(=S)[S-].[Ni+2] | -0.211% [at 35.3 µM] |  |
| C=Cc1cccc(CCl)c1 | 2.72% [at 200 µM] |  |
| CCCCc1ccccc1 | 0.44% |  |
| CC(C)C(Nc1ccc(C(F)(F)F)cc1Cl)C(=O)OC(C#N)c1cccc(Oc2ccccc2)c1 (stereo not given) | -12.5% |  |
| CC(=O)[O][Pb]([c]1ccccc1)([c]1ccccc1)[c]1ccccc1 |  | 15.5 µM (active) |
| C1=CCC=C1 | -2.79% |  |
| ClC(Cl)C(Cl)(Cl)Cl | -0.559% |  |
| CC(C)=CC1C(C(=O)OC(C#N)c2cccc(Oc3ccccc3)c2)C1(C)C (stereo not given) | -0.962% |  |
| Cc1cc2c3c(c1)C(c1ccccc1)=N[C@@H](NC(=O)c1ccncc1)C(=O)N3CC2 | -0.984% |  |
| COC(=O)/C=C(\C)OP(=O)(OC)OC | 0.0774% |  |
| Fc1ccc(C(OCCN2CCN(CCCc3ccccc3)CC2)c2ccc(F)cc2)cc1 |  | 21.3 µM (active) |
| CCCCCON=O | -28.1% |  |
| c1csc(-c2ccc(-c3cccs3)s2)c1 | -9.08% |  |
| CCCCn1cc[n+](C)c1 (tested in a mixture with another compound) | 0.299% |  |
| C=C(C)C(=O)[O][Sn]([CH2]CCC)([CH2]CCC)[CH2]CCC |  | 0.977 µM (active) |
| CC(=O)[O][Sn]([c]1ccccc1)([c]1ccccc1)[c]1ccccc1 |  | 3.89 µM (active) |
| COc1nc(C)nc(NC(=O)NS(=O)(=O)c2ccccc2Cl)n1 | -3.38% |  |
| O=C(CCCCl)c1ccc(F)cc1 | -3.34% [at 35.3 µM] |  |
